Assay results from PubChem BioAssay AID686979 (National Center for Advancing Translational Sciences (NCATS), 2013).
Where “and” joins values, the source holds several entries; their conditions need not be identical. Equal values may be shown once. The whole screen tested about 420,000 compounds, of which about 50,000 (12%) were called active. Inconclusive results (about 26%) are left out. Only a selection was taken, and actives are over-represented in it overall. Values without a mark were called inactive. Calls follow the shape of the dose curve; as a rule, active = well fitted inhibition curve with a large enough effect; inconclusive = small, poorly fitted or top-dose-only effect; inactive = flat fitted curve, though single readings scatter.

experiment: qHTS for Inhibitors of human tyrosyl-DNA phosphodiesterase 1 (TDP1): qHTS in cells in presence of CPT; details: chicken DT40 Tdp1-/-;hTDP1 cells + 20 nM CPT, ATP luminescence, 48 h; series mostly up to 46.2 µM; activity change, negative = growth inhibition: at the top concentration; also: nearly all actives have a fitted effect of over 55% in size
How it was run: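 Chicken DT40 Tdp1-/- cells stably complemented with human TDP1 were seeded at 400 cells/well in medium containing 20 nM camptothecin, exposed to pin-transferred compounds, and grown at 37 °C for at least 48 hr. Viability was read as ATP luminescence.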
% is scaled to controls: 0 for no effect and ±100 for the full control effect; potency is read from the fitted curve at half-maximal effect.

| SMILES | activity change, negative = growth inhibition [%] | Potency |
| --- | --- | --- |
| Brc1c(CSc2nncc3ccccc23)nc2ccccn12 | -7.75 |  |
| Cc1cc2nc3n(c2cc1C)CC1CC(C(=O)NCCC(C)C)N(C)C31 (stereo unspecified) | 1.75 |  |
| COc1ccc(NC(=O)CCCC2CCCCC2)c(OC)c1 | -22.4 |  |
| CC1(C)Cc2ccccc2-c2nnc(-c3cccc(O)c3)n21 | -0.381 |  |
| CSc1ncc(Sc2ccccc2)c(C(=O)O)n1 | -2.14 |  |
| Cc1cc(C)c2c3c(sc2n1)C(c1ccccc1)C(C#N)=C(N)O3 (stereo unspecified) | -20.3 |  |
| Cc1cc(NC(=O)CSc2nnnn2-c2ccc(F)cc2)no1 | -0.0128 |  |
| Cc1cccc(CS(=O)(=O)c2ncc(Cl)c(C(=O)Nc3ccc(F)cc3)n2)c1 |  | 1.3 µM (active) |
| CC(=O)Nc1cncc(-c2ccccc2CO)n1 | 17.6 |  |
| Cc1nc([N+](=O)[O-])nn1C12CC3CC(CC(Br)(C3)C1)C2 |  | 23.1 µM (active) |
| O=C1Nc2ccc([N+](=O)[O-])cc2C1=Nc1cccc(CO)c1 |  | 16.4 µM (active) |
| CCn1nc(C(=O)NNS(=O)(=O)c2cc(/C=C/C(=O)O)cc(OC)c2OC)c2ccccc2c1=O | 4.44 |  |
| O=C(NCCCO)C(=O)Nc1c2c(nn1-c1ccccc1)CSC2 | -5.46 |  |
| CCNS(=O)(=O)c1ccc(NC(=O)CSc2nc(-c3ccco3)cc(C(F)(F)F)n2)cc1 |  | 7.31 µM (active) |
| CCCCCC(=O)Nc1ccc(C(=O)N/N=C/c2ccc([N+](=O)[O-])cc2)cc1 | 2.57 |  |
| CCOCCCNC(=O)C(NC(=O)Cc1c[nH]c2ccccc12)c1ccc(OC)cc1 (stereo unspecified) | 2.87 |  |
| O=C(NCCS(=O)(=O)N1CCN(c2ccccc2)CC1)c1ccco1 | 0.253 |  |
| COc1ccc(C)cc1NC(=O)CSc1cccc[n+]1[O-] | 1.37 |  |
| Cc1ccc(NC(=O)c2csc3c2CCCC3)cc1 | -0.361 |  |
| O=C(COC(=O)c1ccc([N+](=O)[O-])o1)NC12CC3CC(CC(C3)C1)C2 | -6.43 |  |
| CCOC(=O)c1ccc(NC(=O)CSc2nc3c([nH]c4ccccc43)c(=O)n2C)cc1 |  | 8.2 µM (active) |
| Cc1csc(NC(=O)Nc2ccccc2[N+](=O)[O-])n1 | 0.264 |  |
| O=C(c1ccc(Br)o1)N1CCN(CCOc2ccccc2)CC1 | -15.3 |  |
| CCNC(=O)C1(C)CCN(Cc2ccc(C(=O)OCC)o2)C1 (stereo unspecified) | -13.1 |  |
| COc1cccc(CN(C)CC(=O)Nc2ccccc2C(=O)Nc2ccccc2)c1 | -27.1 |  |
| O=C(Nc1ccccc1Cl)Nn1cnnc1 | -0.423 |  |

| SMILES | activity change, negative = growth inhibition [%] | Potency |
| --- | --- | --- |
| COc1ccc(S(=O)(=O)NCCc2cc3ccc(C)c(C)c3[nH]c2=O)cc1 |  | 14.6 µM (active) and 18.4 µM (active) |
| N#CCSc1ccccc1NC(=O)CN1C(=O)NC(CCc2ccccc2)C1=O (stereo unspecified) | 3.98 |  |
| Cc1cc(C)nc(-n2nc(C)cc2NC(=O)c2ccc(F)cc2F)n1 |  | 4.11 µM (active) |
| CN(C)/C=C(\C#N)C(=O)c1cccnc1Oc1cccc(F)c1 | 3.34 |  |
| COc1cccc(CC(=O)N2CCCC(CCC(=O)N3CCN(c4ccccn4)CC3)C2)c1 (stereo unspecified) | -6.11 |  |
| CCOCCCn1c(SCC(=O)Nc2cc(OC)ccc2OC)nc2ccccc2c1=O |  | 13 µM (active) |
| O=C(CCN1C(=O)[C@@H]2Cc3ccccc3CN2C1=O)NCc1ccccc1 | -0.237 |  |
| CC(=O)N(OCc1ccc(OC(C)C)c(Cl)c1)C(C)=O | 2.14 |  |
| CCc1nn(CCCC(=O)NCc2ccccc2OC)c(=O)c2cc3occc3n12 | -20.1 |  |
| CC(OC(=O)CN1C(=O)C2CCCCC2C1=O)C(=O)Nc1ncc(Cl)cc1Cl (stereo unspecified) | -15.3 |  |
| S=C(c1ccccc1)N1CCCC1 | 11.6 |  |
| NC(=O)c1cc(S(=O)(=O)NCCCc2ccco2)cs1 | -27.2 |  |
| CC(C)(C)OC(=O)N1CCC(C(=O)NNC(=O)c2ccc(Cl)cc2Cl)CC1 | -11.4 |  |
| Cc1ccc(CCN2CC(C(=O)NCCc3ccccc3)CC2=O)cc1 (stereo unspecified) | -10.1 |  |
| CN(CC(=O)Nc1ccc(Cl)cc1)C(=O)c1ccc(COc2ccccc2)cc1 | -24.6 |  |
| CCC(C)C1(C2CCCC2)NC(=O)NC1=O (stereo unspecified) | -0.666 |  |
| Cc1c(C(=O)NCCCc2ccccc2)cccc1[N+](=O)[O-] | 9.3 |  |
| CC(=O)N1CCCc2cc(S(=O)(=O)N3CCC(C(=O)NC4CCCCC4)CC3)ccc21 | 6.44 |  |
| CC1CCCC(N2CCN(C(=O)c3ccc(F)cc3)CC2)C1 (stereo unspecified) | 3 |  |
| Cc1ccc(Cl)cc1NC(=O)C(C)n1nnc2sc(-c3ccccc3)cc2c1=O (stereo unspecified) | -17.5 |  |
| COc1cccc(NC(=S)N(Cc2ccc(C)cc2)Cc2ccccn2)c1 | -11.2 |  |
| COc1cccc(C(=O)NC2=NC(c3ccc(N(C)C)cc3)CC(=O)N2)c1 (stereo unspecified) | -17.6 |  |
| Cc1ccc(-n2c(CNc3ccc(F)cc3)nnc2SCC(=O)N2CCOCC2)cc1 | -2.74 |  |
| COc1ccc(-c2nn(-c3ccccc3)cc2/C=C\C(=O)N2CCOCC2)cc1[N+](=O)[O-] | 12.3 |  |
| COc1cc(Nc2nc(-c3ccc(OC)c(OC)c3)nc3ccccc23)cc(OC)c1 |  | 5.8 µM (active) |
